This is part of a sample that, as a whole, favours compounds with a hit. Of some 83,000 tested, about 20% had one in any assay.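 The test compound was applied at a single concentration to cells in 96-well plates for 48 hours, and percent growth was recorded.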 The source made the active and inactive calls. Rule for the calls: active = growth percent below 10; inactive = the rest.
Legend:
Test in all cases: NCI-60 one-dose screen, 48 h (100 = growth as untreated, 0 = no growth, -100 = all killed)
Details in all cases: 10 µM unless noted
[1] = system: DU-145 prostate
[2] = system: K-562 leukemia
[3] = system: MALME-3M melanoma
[4] = system: MDA-MB-231 breast
[5] = system: RXF 393 renal
[6] = system: SF-268 CNS
[7] = system: SF-295 CNS
[8] = system: SF-539 CNS
[9] = system: UACC-257 melanoma
[10] = system: M14 melanoma

Measured: growth

CCOC(=O)N[C@H]1CCc2c(Br)c(OC)c(OC)c(OC)c2-c2ccc(SC)c(=O)cc21
inactive: [3] 35.1% | [5] 12.8% | [6] 17.5% | [7] 10.8% | [9] 67.5%
active: [1] -19.5% | [2] 5.89% | [4] -7.24% | [8] -31.9% | [10] 0.572%

CCn1cnc2c(Nc3cccc(Cl)c3)nc(N[C@@H]3CCCC[C@@H]3N)nc21
active: [1] 6.73% | [2] -2.92% | [4] -22.3% | [5] -44.5% | [6] 0.266% | [7] 9.85% | [8] -5.76% | [10] -45.8%
inactive: [3] 15% | [9] 14.1%

CC(C)=CCc1c(O)c(C(=O)CC(C)C)c(O)c2c(-c3ccccc3)cc(=O)oc12
active: [4] 5.93%
inactive: [1] 61.9% | [2] 28% | [3] 56.9% | [5] 74.1% | [6] 52.1% | [7] 43.4% | [8] 68.9% | [9] 58.1% | [10] 61%

C[C@@H]1CCC2[C@@H](C)[C@H](OC(=O)CCC(=O)NCCNC(=O)Cc3cc(=O)oc4cc(N(C)C)ccc34)O[C@@H]3O[C@]4(C)CC[C@@H]1C23OO4 (some centres undefined)
inactive: [1] 94% | [2] 13.6% | [3] 49.6% | [4] 77% | [5] 61.7% | [6] 56.7% | [7] 41.8% | [8] 55.4% | [9] 59.1% | [10] 38.4%

O=[N+]([O-])c1cc([N+](=O)[O-])c(Cl)cc1Cl
active: [1] -85.3% | [2] -9.49% | [3] -68.4% | [4] -86.5% | [5] -90.6% | [6] -80.2% | [7] -70.4% | [8] -83.2% | [9] -68.9% | [10] -96.8%

CC1=C(CNO)C2=C(C)C3(CC3)[C@@](C)(O)C(=O)C2=C1
active: [1] 4.97% | [3] -62.6% | [5] -70.3% | [6] 0.784% | [7] -4.83% | [8] -35.3% | [9] -24.3%
inactive: [2] 88.4% | [4] 10.3% | [10] 26.8%

CC(=O)O[C@H](C[C@H](C(C)C)N(C)C(=O)[C@@H](NC(=O)[C@H]1CCCCN1C)C(C)C)c1nc(C(=O)NC2CCC(C(=O)O)CC2)cs1 (some centres undefined)
inactive: [1] 41.1% | [2] 22.8% | [3] 61.8% | [4] 64.1% | [5] 44.1% | [6] 48.2% | [7] 35.1% | [8] 27.5% | [9] 50% | [10] 41.5%

CC[C@H](C)[C@H](NC(=O)[C@H]1CCCCN1C)C(=O)N(C)[C@H](C[C@@H](OC(C)=O)c1nc(C(=O)N[C@@H](Cc2ccccc2)C[C@H](C)C(=O)OC)cs1)C(C)C
inactive: [3] 65.5% | [4] 19.5% | [5] 38.1% | [6] 31.2% | [9] 52.9%
active: [1] 1.75% | [2] 4.21% | [7] 2.06% | [8] -11.3% | [10] 3.87%

C1CCC2(CC1)OOCNCOO2
active: [2] -35.4%
inactive: [1] 111% | [3] 110% | [4] 120% | [5] 116% | [6] 97.3% | [7] 97.4% | [8] 101% | [9] 98.5% | [10] 100%

COc1ccc(C(O)(C(=O)O)c2ccc(OC)cc2)cc1
inactive: [1] 104% | [2] 87.8% | [3] 105% | [4] 85.7% | [5] 109% | [6] 95.3% | [7] 87.1% | [8] 86.8% | [9] 90.6% | [10] 86.2%

CC(=O)O[C@H]1CC[C@@]2(C)C(=CC[C@H]3[C@@H]4C[C@@H](N5CC5)[C@H](C(C)=O)[C@@]4(C)CC[C@@H]32)C1
inactive: [1] 105% | [2] 72.4% | [3] 98.1% | [4] 91.4% | [5] 103% | [6] 93.2% | [7] 97.5% | [8] 88.8% | [9] 112% | [10] 95.6%

CC(C)(C)C(=O)OCOP(=O)(NCc1ccccc1)C1CCCN(O)C1=O (centres undefined)
inactive: [1] 55% | [2] 32.3% | [3] 19.9% | [4] 22.6% | [6] 10.5% | [7] 60.3% | [8] 45.2% | [9] 57.3% | [10] 38.4%
active: [5] 8.85%

CCCCCCCC[n+]1ccc2ccccc2c1
inactive: [1] 82.7% | [2] 22.6% | [3] 42.4% | [4] 67% | [5] 97.4% | [6] 80.4% | [7] 67% | [8] 62.6% | [9] 20% | [10] 42.6%

CC(C)COC(C[N+](=O)[O-])C(Cl)(Cl)Cl (centres undefined)
inactive: [1] 119% | [2] 99.9% | [3] 123% | [4] 111% | [5] 115% | [6] 105% | [7] 113% | [8] 106% | [9] 96.1% | [10] 105%

O=C1OCCC1Br (centres undefined)
inactive: [1] 106% | [2] 80.9% | [3] 97.8% | [4] 103% | [5] 114% | [6] 108% | [7] 105% | [8] 95.6% | [9] 83%

CCCCNC(c1ccc(Cl)cc1)C(O)c1ccc(Cl)cc1 (centres undefined)
inactive: [1] 37.2% | [3] 39.7% | [5] 58.4% | [6] 55.9% | [7] 41.3% | [8] 68.3% | [9] 86% | [10] 25.7%
active: [2] 0.937% | [4] 5.73%

Oc1c(CCl)cc(Cl)cc1CCl
inactive: [1] 122% | [2] 99.3% | [3] 110% | [4] 104% | [5] 119% | [6] 104% | [7] 106% | [8] 104% | [9] 131% | [10] 108%

COc1cc2ncnc(Nc3ccc(F)c(Cl)c3)c2cc1OCC(=O)N1CCN(C)CC1
inactive: [1] 62.6% | [2] 82.8% | [3] 96.5% | [4] 94.7% | [5] 88.8% | [6] 73.6% | [7] 92.8% | [8] 98.2% | [9] 104% | [10] 97.5%

COC(=O)[C@H](Cc1ccccc1)NC(=O)c1csc([C@@H](C[C@H](C(C)C)N(C)C(=O)[C@@H](NC(=O)[C@H]2CCCCN2C)C2CC2)OC(C)=O)n1
inactive: [3] 67.8% | [5] 75.8% | [6] 19.2% | [9] 54.2%
active: [1] 6.13% | [2] 3.82% | [4] -1.7% | [7] 3.79% | [8] -14.4% | [10] -5.77%

COc1ccc2nc(NC(=O)COc3cc(/C=C\c4cc(OC)c(OC)c(OC)c4)ccc3OC)sc2c1
active: [1] 0.406% | [5] -19.9% | [7] -2.09% | [8] -7.12%
inactive: [2] 15.6% | [3] 14.1% | [4] 22.7% | [6] 42.3% | [9] 59.5% | [10] 22.9%

O=C1C2CCC1C(N1CCCC1)CC2 (centres undefined)
inactive: [1] 107% | [2] 98.8% | [3] 94.7% | [4] 110% | [5] 104% | [6] 102% | [7] 95.5% | [8] 95% | [9] 93% | [10] 101%

Cc1c(C)c([N+](=O)[O-])c(C)c(C)c1[N+](=O)[O-]
inactive: [1] 108% | [2] 102% | [3] 138% | [4] 108% | [5] 112% | [6] 100% | [7] 101% | [8] 108% | [9] 99.5% | [10] 115%

CCOC(=O)[C@@H](C)C[C@H](Cc1ccccc1)NC(=O)c1nc([C@@H](C[C@H](C(C)C)N(C)C(=O)[C@@H](NC(=O)[C@H]2CCCCN2C)C(C)C)OC(C)=O)sc1CCOCc1ccccc1
active: [1] -27.3% | [2] -31.4% | [3] -77.4% | [4] -49.8% | [5] -14.2% | [6] -38% | [7] -33.6% | [8] -69.2% | [9] -7.85% | [10] -57.1%

C[C@]12CCc3sc(-c4ccccc4O)nc3C1=CC[C@@H]1[C@@H]2CC[C@]2(C)C(=O)CC[C@@H]12
inactive: [1] 107% | [2] 95.8% | [3] 102% | [4] 103% | [5] 107% | [6] 100% | [7] 100% | [8] 105% | [9] 107% | [10] 106%

Source: PubChem BioAssay (NCI)
